# According to PMC7862700, “An all-to-all approach to the identification of sequence-specific readers for epigenetic DNA modifications on cytosine”:
# Assays:
# Assay in all cases: DAPPL (digital affinity profiling via proximity ligation, sequencing); 10 mM Tris-HCl pH 7.5, 50 mM NaCl, 1 mM DTT, 4% glycerol, room temperature, 30 min; GST-TFs on glutathione beads, 16-mer random dsDNA library, 0.1% formaldehyde crosslink after washing; high values mean tight binding
# Conditions in all cases: protein: recombinant; tags: N-terminal GST; dsDNA, one strand shown
# ELK1 = biological target: T1, ELK1 (Homo sapiens, UniProt P19419 1-428)
# T1 sequence: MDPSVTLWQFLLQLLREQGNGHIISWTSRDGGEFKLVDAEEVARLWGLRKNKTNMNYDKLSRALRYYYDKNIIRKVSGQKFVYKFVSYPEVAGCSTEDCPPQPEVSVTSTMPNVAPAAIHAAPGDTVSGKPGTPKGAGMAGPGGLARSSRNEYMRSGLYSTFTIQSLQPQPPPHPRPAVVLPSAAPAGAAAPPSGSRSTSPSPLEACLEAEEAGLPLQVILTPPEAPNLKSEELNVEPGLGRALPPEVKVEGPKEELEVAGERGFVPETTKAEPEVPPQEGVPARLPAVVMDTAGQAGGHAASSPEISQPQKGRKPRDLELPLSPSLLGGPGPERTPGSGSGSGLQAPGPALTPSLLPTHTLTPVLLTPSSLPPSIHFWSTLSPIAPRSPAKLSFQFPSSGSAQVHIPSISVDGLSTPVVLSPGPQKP
# In short: (§1)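 A tag-only sample was pooled with DNA-barcoded human transcription factors that had been expressed in yeast as GST fusions and captured on glutathione beads. The pools were incubated for 30 min at room temperature with 200 nmole of a random double-stranded 16-mer DNA library in Tris/NaCl/DTT/glycerol buffer, then washed, crosslinked with 0.1% formaldehyde, proximity-ligated (BsaI/T4 ligase, 1 h, 37 °C), PCR-amplified and sequenced on an Illumina NextSeq500. Binding signal is each hexamer's read frequency for a factor divided by its frequency for the tag-only sample.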
# GABPA = biological target: T2, GABPA (Homo sapiens, UniProt Q06546 1-454)
# T2 sequence: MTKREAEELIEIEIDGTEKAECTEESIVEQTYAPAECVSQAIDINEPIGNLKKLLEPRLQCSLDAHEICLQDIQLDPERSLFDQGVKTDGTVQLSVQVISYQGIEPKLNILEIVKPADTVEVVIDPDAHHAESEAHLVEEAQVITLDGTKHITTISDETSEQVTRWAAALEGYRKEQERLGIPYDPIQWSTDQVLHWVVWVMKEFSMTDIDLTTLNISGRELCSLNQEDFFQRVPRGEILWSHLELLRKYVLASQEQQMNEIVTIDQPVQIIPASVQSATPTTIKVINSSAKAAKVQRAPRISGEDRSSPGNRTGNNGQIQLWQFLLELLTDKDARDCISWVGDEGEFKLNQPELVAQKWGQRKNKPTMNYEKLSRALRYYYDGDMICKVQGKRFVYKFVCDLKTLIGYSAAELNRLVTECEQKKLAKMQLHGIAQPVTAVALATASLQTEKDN
# In short: as §1
# ERG = biological target: T3, ERG (Homo sapiens, UniProt P11308 1-479)
# T3 sequence: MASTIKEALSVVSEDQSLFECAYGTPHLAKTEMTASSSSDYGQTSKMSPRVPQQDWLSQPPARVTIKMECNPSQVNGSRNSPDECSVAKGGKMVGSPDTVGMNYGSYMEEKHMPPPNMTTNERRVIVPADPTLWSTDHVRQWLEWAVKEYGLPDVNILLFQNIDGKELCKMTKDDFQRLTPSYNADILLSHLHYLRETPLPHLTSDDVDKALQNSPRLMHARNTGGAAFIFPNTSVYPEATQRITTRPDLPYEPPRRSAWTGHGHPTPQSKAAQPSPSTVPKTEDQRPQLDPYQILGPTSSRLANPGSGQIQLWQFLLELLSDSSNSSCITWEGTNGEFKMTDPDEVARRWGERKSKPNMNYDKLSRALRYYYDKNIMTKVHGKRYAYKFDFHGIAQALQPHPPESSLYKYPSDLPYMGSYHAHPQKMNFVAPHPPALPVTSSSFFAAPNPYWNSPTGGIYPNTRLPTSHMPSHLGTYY
# In short: as §1
# ELF1 = ELF1 (Homo sapiens, UniProt P32519 1-619)
# ELF1, sequence (P32519 whole entry): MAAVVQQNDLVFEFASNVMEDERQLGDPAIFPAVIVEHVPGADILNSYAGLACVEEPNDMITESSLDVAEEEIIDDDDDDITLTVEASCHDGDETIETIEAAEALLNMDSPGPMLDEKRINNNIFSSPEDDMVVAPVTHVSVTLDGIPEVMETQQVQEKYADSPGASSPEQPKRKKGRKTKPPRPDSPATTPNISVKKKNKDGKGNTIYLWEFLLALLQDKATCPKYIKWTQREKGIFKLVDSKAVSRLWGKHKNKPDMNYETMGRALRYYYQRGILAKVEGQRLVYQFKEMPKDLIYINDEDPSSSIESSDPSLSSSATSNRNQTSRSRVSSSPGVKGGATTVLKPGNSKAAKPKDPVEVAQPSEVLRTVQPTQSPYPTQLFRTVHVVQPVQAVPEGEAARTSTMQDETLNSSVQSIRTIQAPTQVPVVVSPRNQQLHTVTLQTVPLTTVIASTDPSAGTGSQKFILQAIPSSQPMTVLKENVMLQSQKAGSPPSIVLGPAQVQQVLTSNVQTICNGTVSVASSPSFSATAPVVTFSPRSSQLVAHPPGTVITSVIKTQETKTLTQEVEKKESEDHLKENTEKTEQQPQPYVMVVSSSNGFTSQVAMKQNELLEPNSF
# In short: as §1
# EHF = biological target: T4, EHF (Homo sapiens, UniProt Q9NZC4 1-300)
# T4 sequence: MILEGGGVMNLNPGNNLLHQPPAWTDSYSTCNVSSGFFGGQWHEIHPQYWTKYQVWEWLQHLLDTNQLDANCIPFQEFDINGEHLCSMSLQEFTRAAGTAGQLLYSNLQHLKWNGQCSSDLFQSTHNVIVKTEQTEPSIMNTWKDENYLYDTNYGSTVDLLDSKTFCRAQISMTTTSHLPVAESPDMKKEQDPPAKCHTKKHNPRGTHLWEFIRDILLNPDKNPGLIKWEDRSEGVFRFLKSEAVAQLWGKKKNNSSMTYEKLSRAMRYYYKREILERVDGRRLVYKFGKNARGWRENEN
# In short: as §1
# SPIB = SPIB (Homo sapiens, UniProt Q01892 1-262)
# SPIB, sequence (Q01892 whole entry): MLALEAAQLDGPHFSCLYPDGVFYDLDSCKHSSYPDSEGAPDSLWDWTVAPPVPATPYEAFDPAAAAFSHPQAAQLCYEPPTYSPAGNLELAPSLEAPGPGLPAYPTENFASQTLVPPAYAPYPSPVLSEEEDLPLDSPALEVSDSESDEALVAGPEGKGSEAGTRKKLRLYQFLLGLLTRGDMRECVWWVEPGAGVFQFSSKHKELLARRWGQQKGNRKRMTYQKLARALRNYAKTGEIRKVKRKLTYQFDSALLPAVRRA
# In short: as §1
# FEV = biological target: T5, FEV (Homo sapiens, UniProt Q99581 1-238)
# T5 sequence: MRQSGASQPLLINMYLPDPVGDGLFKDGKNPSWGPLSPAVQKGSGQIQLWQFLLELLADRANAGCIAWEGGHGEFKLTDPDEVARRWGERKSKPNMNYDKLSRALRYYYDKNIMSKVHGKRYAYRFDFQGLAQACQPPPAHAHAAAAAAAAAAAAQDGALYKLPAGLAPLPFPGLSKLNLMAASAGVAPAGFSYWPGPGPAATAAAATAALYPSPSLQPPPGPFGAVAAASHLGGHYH
# In short: as §1
# ETV5 = ETV5 (Homo sapiens, UniProt P41161 1-510)
# ETV5, sequence (P41161 whole entry): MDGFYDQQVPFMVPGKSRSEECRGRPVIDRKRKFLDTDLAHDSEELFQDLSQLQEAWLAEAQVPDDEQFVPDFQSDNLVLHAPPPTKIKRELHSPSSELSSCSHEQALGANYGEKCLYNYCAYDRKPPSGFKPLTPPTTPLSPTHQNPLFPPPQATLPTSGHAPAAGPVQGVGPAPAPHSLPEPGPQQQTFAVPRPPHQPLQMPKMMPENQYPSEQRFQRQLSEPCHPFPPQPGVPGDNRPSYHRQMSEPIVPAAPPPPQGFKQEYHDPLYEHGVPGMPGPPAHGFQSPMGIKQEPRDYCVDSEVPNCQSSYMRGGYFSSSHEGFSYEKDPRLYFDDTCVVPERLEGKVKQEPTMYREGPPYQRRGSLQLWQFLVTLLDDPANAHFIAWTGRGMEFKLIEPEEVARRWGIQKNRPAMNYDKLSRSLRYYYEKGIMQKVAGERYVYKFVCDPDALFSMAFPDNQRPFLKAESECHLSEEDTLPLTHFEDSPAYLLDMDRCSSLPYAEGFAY
# In short: as §1
# ELF4 = ELF4 (Homo sapiens, UniProt Q99607 1-663)
# ELF4, sequence (Q99607 whole entry): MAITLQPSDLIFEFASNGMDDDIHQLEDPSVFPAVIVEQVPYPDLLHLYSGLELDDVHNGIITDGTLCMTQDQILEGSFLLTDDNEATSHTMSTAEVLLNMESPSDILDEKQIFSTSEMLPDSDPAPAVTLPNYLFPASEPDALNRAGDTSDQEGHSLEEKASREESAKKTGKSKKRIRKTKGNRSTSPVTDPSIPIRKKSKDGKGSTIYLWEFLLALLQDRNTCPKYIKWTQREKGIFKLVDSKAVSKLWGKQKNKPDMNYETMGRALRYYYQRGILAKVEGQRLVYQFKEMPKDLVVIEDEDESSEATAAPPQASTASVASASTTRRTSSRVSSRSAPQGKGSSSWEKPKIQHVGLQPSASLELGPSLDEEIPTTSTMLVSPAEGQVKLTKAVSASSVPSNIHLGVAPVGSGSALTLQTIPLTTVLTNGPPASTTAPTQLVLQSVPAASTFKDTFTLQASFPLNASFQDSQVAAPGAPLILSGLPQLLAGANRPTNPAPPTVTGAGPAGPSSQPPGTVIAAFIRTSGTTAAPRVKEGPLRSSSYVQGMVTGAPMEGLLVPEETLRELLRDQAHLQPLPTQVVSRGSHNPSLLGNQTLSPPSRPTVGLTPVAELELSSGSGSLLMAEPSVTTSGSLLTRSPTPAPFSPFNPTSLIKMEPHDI
# In short: as §1
sequence,measurement,setting,value
CACCGG,binding signal,ELK1,"1.16 fold enrichment (6-mer frequency, TF over GST control)"
same,binding signal,GABPA,"1.04 fold enrichment (6-mer frequency, TF over GST control)"
same,binding signal,ERG,"1.27 fold enrichment (6-mer frequency, TF over GST control)"
same,binding signal,ELF1,"1.09 fold enrichment (6-mer frequency, TF over GST control)"
same,binding signal,EHF,"1.13 fold enrichment (6-mer frequency, TF over GST control)"
same,binding signal,SPIB,"1.16 fold enrichment (6-mer frequency, TF over GST control)"
same,binding signal,FEV,"1.75 fold enrichment (6-mer frequency, TF over GST control)"
same,binding signal,ETV5,"1.21 fold enrichment (6-mer frequency, TF over GST control)"
same,binding signal,ELF4,"1.16 fold enrichment (6-mer frequency, TF over GST control)"
